This is one part of a sample in which hits are shown more often than they occur.
MARV entry inh: blocks Marburg virus binding to or entry into cells. hit rate 1.8% among 300,000. Marburg virus pseudotyped entry inhibition, cell reporter. Potency, µM (titrated, usually from 37.8 µM), for inactives: at the highest dose activity change, negative = inhibition, hits mostly inhibitors; calls by dose curve; tested in HEK293 cells; also: potency is read from the fitted curve at half-maximal effect; % is scaled to controls: 0 for no effect and ±100 for the full control effect
AMA1-RON2 inh: inhibitors of Plasmodium falciparum AMA1-RON2 interaction | Potency, µM (titrated, usually from 58.2 µM), inactives show at the highest dose activity change, negative = inhibition, hits mostly inhibitors | hit rate 0.2% among 360,000 | AID 720542 | AlphaScreen AMA1-biotinylated RON2 peptide binding; active = well fitted inhibition curve with a large enough effect; inconclusive = small, poorly fitted or top-dose-only effect; inactive = no such curve, though single readings can be large or run the other way;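 also: potency is read from the fitted curve at half-maximal effect; 0% = vehicle wells and -100% = peptide control; nearly all actives have a fitted effect of over 45% in size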
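AMA1 (3D7) with his tag at 25 nM final met compounds first, then biotinylated RON2 peptide at 25 nM; detection used donor plus acceptor beads, 10 µg/mL apiece, read by AlphaScreen after 30 min at room temperature.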
CHX counter: counter-screen hit for Shiga toxin inhibitors, cycloheximide. hit rate 12% among 300,000. cell reporter, cycloheximide protein synthesis inhibition counterscreen. max response, %; in the data active = max response mostly above about 13%, no sharp cut-off; inactive = mostly below about 14%; also: read at 38.3 µM for the half of the compounds with a filed dose; 0% is about no effect
Lassa entry inh: blocks Lassa virus binding to or entry into cells. Lassa virus pseudotype entry inhibition, cell reporter. Potency, µM (series often up to 37.9 µM), without a hit: top-dose activity change, negative = inhibition, usual class: inhibitors. hit rate 1.2% among 300,000. AID 540256; calls by dose curve; tested in HEK293 cells; also: potency is read from the fitted curve at half-maximal effect; % is scaled to controls: 0 for no effect and ±100 for the full control effect; nearly all actives have a fitted effect of over 50% in size
Shiga inhibitor: inhibitors of Shiga toxin in Vero cells. Vero cells, Shiga toxin protein synthesis inhibition reporter. inhibition, % at 38.7 µM. hit rate 9.2% among 290,000; in the data active = inhibition mostly above about 28%, no sharp cut-off; inactive = mostly below about 43%; also: 0% is about no effect
* = called active by the depositor; ? = inconclusive; nt = no result shown; + = active, no number; [ ] = remark or other dose.

SMILES | MARV entry inh | AMA1-RON2 inh | CHX counter | Lassa entry inh | Shiga inhibitor
COc1ccc(OC(=O)c2cc3ccccc3o2)cc1 | 22% | 13% | 16 | ? | 48
O=C(c1ccc([N+](=O)[O-])o1)N1CCc2ccccc2C1 | nt | -3% | -3 | nt | -7
COc1ccc(-c2ncncc2-c2ccc(Cl)cc2)c(O)c1 | ? | -1% | -2 | 0%[46.1 µM] | -8
COc1ccc(/C=N/OCC(=O)OCC(=O)N(C)c2ccccc2)cc1 | 14% | 10% | nt | 2% | nt
CCC(CC)C(=O)N1CCc2cc(OC)c(OC)cc2C1COc1ccc2c(C)cc(=O)oc2c1 (stereo not given) | 13%[46.1 µM] | nt | nt | 1%[46.1 µM] | nt
CC(C)(C)OC(=O)N1CCNc2ccccc2C1 | 2%[46.1 µM] | -2% | 12* | ? | +
S=C(NCc1ccco1)Nc1ccc(Cl)cc1Cl | 6% | -1% | 22* | -1% | +
COc1ccc(-c2noc(CSc3nnc(-c4ccncc4)n3-c3ccc(C)c(C)c3)n2)cc1 | ? | nt | nt | -14%[46.1 µM] | nt
COc1cc(/C=C/c2nc(N)nc(-c3ccccc3O)n2)cc(OC)c1OC | -1% | -5%[11.6 µM] | -1 | -27% | 5
O=C(COc1ccccc1)Nc1ccccc1F | 17% | -7% | 33* | ? | nt
CCc1cc(C=NC2CCCCC2)c(O)s1 | ? | -17% | 66* | 6% | 119*
CCOc1ccccc1-c1nc(-c2ccc(C)nc2OC)no1 | ? | 0% | 44* | -22% | 92*
O=C(NNC(=O)c1csc(-c2ccccc2)n1)c1ccccc1 | nt | 113% | nt | nt | nt
O=C1N=C(N2CCCCC2)S/C1=C/C1=Cc2ccccc2OC1 | ? | 8% | 37* | ? | 76*
O=C1CCCc2nc(N3CCc4ccccc43)ncc21 | ? | 28% | 38* | ? | 94*
COc1ccc(/C=C/C(=O)N2CCN(c3ccccn3)CC2)cc1 | nt | -6% | 24* | nt | 30*
O=C(O)c1ccccc1C(=O)Nc1cc(-c2ccccc2)[nH]n1 | ? | -5% | 2 | 21% | -2
Cc1ccc(F)c(S(=O)(=O)NC(=O)C2(C)CCN2C(=O)CCC2CCCC2)c1 (stereo not given) | nt | -1% | nt | nt | nt
CCN(CC(=O)Nc1ccc2c(c1)OCCO2)C(=O)/C=C/c1cccc(OC)c1OC | ? | -7% | nt | -2% | nt
Cc1ccc(C)c(NC(=O)c2cc3ccccc3o2)c1 | nt | 7% | 51* | nt | 75*
Cc1cc(C(=O)N/N=C/c2ccc[nH]2)n[nH]1 | -2%[46.1 µM] | 6% | 16* | 7% | 36*
O=C(CCC(=O)c1cccs1)Nc1nnc(C2CC2)s1 | 0% | -2% | 17* | 0% | 4
CN(C)c1ccc(/C=N/NC(=O)c2nonc2N)cc1[N+](=O)[O-] | -3%[46.1 µM] | 2% | 41* | 3% | 133*
C=CCNC(=S)Nc1cccc2ccccc12 | 4% | -3% | 4 | -15% | 17
Cc1cc(N/N=C/c2ccncc2)nc2ccccc12 | ? | 42% | 14 | ? | 49*
SMILES | MARV entry inh | AMA1-RON2 inh | CHX counter | Lassa entry inh | Shiga inhibitor
O=C(NCCOc1ccccc1)C(=O)c1c[nH]c2ccccc12 | nt | 0% | 20* | nt | 44
COc1ccc(CCNCc2ccc(OCc3ccc(Cl)nc3)c(OC)c2)cc1OC | 13µM* | -7% | -1 | 2% | -7
c1ccc(COc2ccc(Oc3nc(N4CCCCC4)nc(N4CCOCC4)n3)nn2)cc1 | ? | -7% | -4 | 5.8µM* | -6
CC1CC(=O)C2=C(C1)OC(N)=C(C#N)C2c1coc2ccccc2c1=O (stereo not given) | -5% | -2% | 5 | -2% | 10
Cc1ccc(CNC(=O)C(=O)NCC2OCCN2S(=O)(=O)c2ccc(C)cc2)cc1 (stereo not given) | -29% | -13% | -1 | ? | -25
CCOC(=O)c1ccc(NC(=O)C2C3CCCCC32)cc1 (stereo not given) | ? | 4% | 43* | ? | 103*
Cc1ccc(CNc2nc(C)cs2)cc1 | ? | 11% | 40* | ? | 75*
CC(=O)Nc1ccc(-c2nc3ccc(NC(C)=O)cc3o2)cc1 | nt | -5% | 34* | nt | 79*
O=C(COC(=O)c1ncc(Cl)c(Cl)c1Cl)Nc1ccc(Cl)cn1 | ? | -15% | nt | 1% | nt
CCCC[C@@H]1C[C@H]1[C@@H](NC(=O)c1cccs1)c1ccc(Cl)cc1 | ? | 14% | -3 | 3% | -13
COc1ccc(CC(=O)OCC(=O)Nc2ccc(C(=O)Nc3ccc(OC)cc3)cc2)cc1 | 3% | 1% | -1 | 4% | 15
CCOc1ccccc1CNC(=O)c1ccc2c(c1)nc1n2CCCCC1 | nt | nt | nt | 5µM* | nt

Source: PubChem BioAssay (National Center for Advancing Translational Sciences (NCATS))
